From PubChem BioAssay (NCATS)
Inconclusive results are not listed. Active and inactive are the calls of the source. Calls come from the whole dose curve; as a rule, active = well fitted inhibition curve with a large enough effect; inconclusive = small, poorly fitted or top-dose-only effect; inactive = flat fitted curve, though single readings scatter.

Tests used:
Experiment in all cases: qHTS profiling for inhibitors of Plasmodium falciparum proliferation (AID 504749); note: nearly all actives have a fitted effect of over 60% in size
Conditions in all cases: P. falciparum in erythrocytes, SYBR Green DNA, 72 h; series mostly up to 28.7 µM
CP260 = tested on: CP260
Summary of the method: (§1)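 Fluorescence of SYBR Green-bound parasite DNA, read at 485/535 nm, served as the growth measure. Infected erythrocytes were cultured with compound 72 h; artemisinin (0.29 uM) and DMSO wells defined the normalization range.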

CP265 = tested on: CP265
Summary of the method: as §1

CP266 = tested on: CP266
Summary of the method: as §1

CP268 = tested on: CP268
Summary of the method: as §1

CP305 = tested on: CP305
Summary of the method: as §1

CP315 = tested on: CP315
Summary of the method: as §1

CP325 = tested on: CP325
Summary of the method: as §1

CP329 = tested on: CP329
Summary of the method: as §1

CP335 = tested on: CP335
Summary of the method: as §1

DFO2036 = tested on: DFO2036
Summary of the method: as §1

DIV14 = tested on: DIV14
Summary of the method: as §1

DIV17 = tested on: DIV17
Summary of the method: as §1

DIV30 = tested on: DIV30
Summary of the method: as §1

CP256 = tested on: CP256
Summary of the method: as §1

CP269 = tested on: CP269
Summary of the method: as §1

CP286 = tested on: CP286
Summary of the method: as §1

CP291 = tested on: CP291
Summary of the method: as §1

CP297 = tested on: CP297
Summary of the method: as §1

Dd2 = tested on: Dd2
Summary of the method: as §1

CP262 = tested on: CP262
Summary of the method: as §1

Measured: Potency

COc1c(N2CCNC(C)C2)c(F)cc2c(=O)c(C(=O)O)cn(C3CC3)c12 (stereo unspecified)
not listed: CP256 | CP269 | CP286 | CP291 | CP297 | Dd2 | CP262
inactive: all other assays above

CN1CCN(c2c(F)cc3c(=O)c(C(=O)O)cn4c3c2OCN4C)CC1
not listed: CP262
inactive: all other assays above

CC(C)Cn1cnc2c(N)nc3ccccc3c21
not listed: CP260
inactive: all other assays above
